High-throughput results from PubChem.
A selection: hits, their analogues and other compounds. The true share with any hit is near 3.4%.
MITF inh – blocks human microphthalmia-associated transcription factor. AlphaScreen MITF homodimerization, bead proximity signal. 650,000 tested, 0.91% active. O75030. AID 1259374. inhibition, % at 2.6 µM; in the data active = inhibition above about 50%;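 note: 0% = vehicle wells with protein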
FBW7 activator – activators of human E3 ligase FBW7; AlphaScreen FBW7–phospho-cyclin E peptide binding, activator screen; normalized activity (activation), % at 26.1 µM; 650,000 tested, 0.13% active; in the data active = normalized activity above about 1.9%;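 note: purified mutant Fbw7 with reduced substrate affinity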
Target sequence (Q969H0 whole entry, looked up): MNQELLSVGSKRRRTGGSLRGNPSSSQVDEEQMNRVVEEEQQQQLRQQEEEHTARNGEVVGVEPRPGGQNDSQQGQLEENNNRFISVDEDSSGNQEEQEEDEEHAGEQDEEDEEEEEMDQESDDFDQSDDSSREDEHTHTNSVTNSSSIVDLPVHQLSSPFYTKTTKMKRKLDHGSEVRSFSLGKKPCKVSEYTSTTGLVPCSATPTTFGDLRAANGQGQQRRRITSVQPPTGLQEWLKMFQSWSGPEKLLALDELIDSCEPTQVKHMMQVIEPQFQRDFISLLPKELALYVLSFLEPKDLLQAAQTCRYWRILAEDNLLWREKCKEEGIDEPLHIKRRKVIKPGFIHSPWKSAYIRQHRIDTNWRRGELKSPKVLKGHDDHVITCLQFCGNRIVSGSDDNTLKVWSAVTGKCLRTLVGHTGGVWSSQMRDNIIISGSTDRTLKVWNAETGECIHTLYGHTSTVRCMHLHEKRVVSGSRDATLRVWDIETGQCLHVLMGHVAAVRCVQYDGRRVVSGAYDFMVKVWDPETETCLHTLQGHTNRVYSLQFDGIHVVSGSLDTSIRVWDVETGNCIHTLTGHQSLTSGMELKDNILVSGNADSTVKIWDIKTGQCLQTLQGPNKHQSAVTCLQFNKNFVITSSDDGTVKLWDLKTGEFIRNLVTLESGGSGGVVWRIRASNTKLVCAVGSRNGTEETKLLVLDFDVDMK
TEAD-YAP inh – TEAD-YAP interaction inhibition; inhibition, % at 9.12 µM; HEK-TIYL cells, TEAD-Gal4/YAP UAS-luciferase luminescence; 640,000 tested, 1.4% active; in the data active = inhibition above about 32%;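 note: 0% = median of test compound wells and 100% = reference inhibitor wells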
GPR151 activ – activators of human GPR151. activation, % at 11.2 µM. 650,000 tested, 1% active. PathHunter beta-arrestin GPR151 cells, luminescence. Q8TDV0; in the data active = activation above about 4.9%;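 note: 0% = median of compound wells and 100% = cells with positive control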
GPR151 conf act – confirmation of human GPR151 activators; shares compounds with GPR151 activ; GPR151 PathHunter beta-arrestin cells, luminescence, 90 min; % of EA-reagent control over plate median; activation, % at 11.2 µM; 6,700 tested, under 10 active; AID 1508609;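 active = mean percent activation across replicates above the confirmation screen cutoff of 4.91%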
GPR119 counter – activates human GPR119 in a GPR151 counter-screen. GPR119 PathHunter beta-arrestin cells, luminescence, 90 min; 0 = compound-well median, 100 = enzyme-acceptor control. activation, % at 11.2 µM. shares compounds with GPR151 activ. AID 1508611. 6,700 tested, 0.3% active;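 active = mean percent activation in the counterscreen above 29.09%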;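 note: counterscreen on off-target GPR119 to flag nonselective hits from the GPR151 activator screen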
Active calls of the source: *; x = not tested or not shown; ! = not confirmed by another sample.

SMILES	MITF inh	FBW7 activator	TEAD-YAP inh	GPR151 activ	GPR151 conf act	GPR119 counter
O=C(O)CCCNS(=O)(=O)c1ccc(F)cc1	-8	0	-3	0	x	x
COc1ccccc1OCCCN1C(=O)C(=O)c2cc(Br)cc(C)c21	-4	0	13	14*	1	15
COc1ccc2c(c1)OC/C(=C\c1cccs1)C2=O	10	0	-45	-1	x	x
COc1ccc(C(C)=O)cc1CSc1nc(NCCc2ccccc2)c2ccccc2n1	3	0	-2	0	x	x
CN(C)C=Nc1ncc2c3ccccc3n(CCN(C)C)c2c1C#N	8	0	16	-1	x	x
CCN1/C(=C/C(=C/c2sc3ccc(Cl)cc3[n+]2CC)C2CC2)Sc2ccc(Cl)cc21	37	0	30	-2	x	x
Cc1ccc(CNC(=O)CC(C)S(=O)(=O)c2cc3c(cc2C)NC(=O)CO3)cc1 (stereo not drawn)	-11	0	-2	5.3*	1	5
CC(C)(C)N1CC(COc2ccccc2)OC1=O (stereo not drawn)	-12	0	-11	0	x	x
O=C(Nc1ccccc1O)c1cccc(S(=O)(=O)N2CCCCC2)c1	14	1	5	0	x	x
Cn1c2ccccc2n2cc(-c3ccccc3)nc12	13	1	29	-1	x	x
O=C(O)CN(Cc1ccc(Cl)cc1)S(=O)(=O)c1ccc(Cl)cc1	-8	0	3	5.1*	0	-6
COc1ccc(/C=C2\N=C(c3cccc(I)c3)OC2=O)cc1[N+](=O)[O-]	-4	0	1	14*	1	-6
CCCCCCCC(=O)NNC(=O)c1ccc(Cl)cc1	9	0	-4	0	x	x
COc1ccc(OC)c(NC(=O)c2ccc(C)c(Br)c2)c1	2	0	-21	7.9*	0	-10
COc1ccc(Cl)cc1C(=O)Nc1nc2ccc(S(C)(=O)=O)cc2s1	5	0	-3	-1	x	x
CCC1CCCCN1S(=O)(=O)c1ccc(C(=O)Nc2nccs2)cc1 (stereo not drawn)	-4	0	-1	5.1*	0	2
CC1(C)CC2CC(C)(CN2C(=O)CN2CCN(c3ccccn3)CC2)C1 (stereo not drawn)	-4	0	-10	-1	x	x
COc1ccc(Nc2nc(N)nc(CN3CCN(c4ccccn4)CC3)n2)cc1	9	0	-7	0	x	x
CN(CC(=O)NCc1cccnc1)c1nnc(N2CCCC2=O)s1	10	0	3	5.2*	0	4
Fc1ccc(C2C=C(c3ccc(Cl)cc3)Nc3ncnn32)cc1 (stereo not drawn)	-2	0	13	-1	x	x
CC(=O)N1CCOc2cc(S(=O)(=O)N3CC=C(c4ccccc4)CC3)c(C)cc21	6	0	-2	0	x	x
CC(C)(C)Nc1nc(-c2cccc(Br)c2)cs1	-4	0	-21	7.5*	1	-9
Cc1c(C(=O)N(C)C)sc2c1c(=O)n(-c1ccc(Cl)cc1)c(=O)n2CC1OCCO1	11	0	4	6.0*	1	-4
O=C(c1ccc(-n2nnc3ccccc3c2=O)cc1)N1CCc2ccccc2C1	0	0	2	6.0*	-1	-8
OC1CCN(Cc2c(F)cccc2F)CC1	-2	0	2	5.9*	0	2
SMILES	MITF inh	FBW7 activator	TEAD-YAP inh	GPR151 activ	GPR151 conf act	GPR119 counter
CCOc1ccc(OCC)c(C(=O)C(C)=O)c1	-22	0	1	-1	x	x
Cc1ccc(NS(=O)(=O)c2ccc(NC=O)cc2)cc1C	5	0	15	5.8*	0	-2
C#CCSc1nsc(NC(=O)Nc2cccc(F)c2)n1	1	0	36*	7.1*	1	-1
O=C(CSc1nc(N2CCCCC2)nc(N2CCCCC2)n1)Nc1ccc(F)cc1	-18	0	0	9.8*	1	-1
Nc1cc(=O)[nH]c(SCc2ccccc2CSc2nc(N)cc(=O)[nH]2)n1	4	0	-2	1	x	x
CCOC(=O)CC(C(C)C)N(Cc1ccc(Cl)c([N+](=O)[O-])c1)S(=O)(=O)c1ccc(Cl)cc1 (stereo not drawn)	9	0	-8	9.1*	-1	-10
C=C1C(=O)OC2CC3(C)CCCC(C)C3=CC12 (stereo not drawn)	6	0	11	6.2*!	1	3
c1ccc2c(c1)N1CCCN=C1N2CCNC1CCCCC1	-22	0	3	1	x	x
